Experimental data reported in PubChem BioAssay.
Calls of active or inactive are those of the source.

What was measured:
[1] = binders of probe aFSTL3 on microarray, primary screen, stem cell growth factor project, biochemical, small-molecule microarray, fluorescence 635/667 (AID 1064); settings: higher = more signal;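 also: measures binding of the biotinylated anti-FSTL3 antibody to printed compounds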
[2] = binders from COS7 lysate, DM2A8 probe, primary screen, torsin A project, cell lysate, small-molecule microarray, fluorescence 635/667 (AID 1065); settings: higher = more signal, COS7 lysate expressing mutant human TOR1A
[3] = binders of probe aFGF2 on microarray, primary screen, stem cell growth factor project, biochemical, small-molecule microarray, fluorescence 635/667 (AID 1067); settings: higher = more signal;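 also: measures binding of biotinylated aFGF2 protein to printed compounds on slides; z-score merges feature fluorescence and signal-to-noise across triplicate slides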
[4] = binders of probe aFGF10 on microarray, primary screen, stem cell growth factor project, biochemical, small-molecule microarray, fluorescence 635/667 (AID 1071); settings: higher = more signal;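 also: score merges 667 nm spot intensity and signal to noise from triplicate slides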
[5] = target: Neurogenic locus notch homolog protein 2 (Homo sapiens) (UniProt Q04721); test: Notch2 binders on small-molecule microarrays, primary screen, biochemical, small-molecule microarray, 635 nm fluorescence, stem cell growth factors (AID 1073); settings: Notch2 binding, higher = more signal
Sequence of Neurogenic locus notch homolog protein 2 (Homo sapiens) (Q04721 whole entry, looked up, canonical isoform): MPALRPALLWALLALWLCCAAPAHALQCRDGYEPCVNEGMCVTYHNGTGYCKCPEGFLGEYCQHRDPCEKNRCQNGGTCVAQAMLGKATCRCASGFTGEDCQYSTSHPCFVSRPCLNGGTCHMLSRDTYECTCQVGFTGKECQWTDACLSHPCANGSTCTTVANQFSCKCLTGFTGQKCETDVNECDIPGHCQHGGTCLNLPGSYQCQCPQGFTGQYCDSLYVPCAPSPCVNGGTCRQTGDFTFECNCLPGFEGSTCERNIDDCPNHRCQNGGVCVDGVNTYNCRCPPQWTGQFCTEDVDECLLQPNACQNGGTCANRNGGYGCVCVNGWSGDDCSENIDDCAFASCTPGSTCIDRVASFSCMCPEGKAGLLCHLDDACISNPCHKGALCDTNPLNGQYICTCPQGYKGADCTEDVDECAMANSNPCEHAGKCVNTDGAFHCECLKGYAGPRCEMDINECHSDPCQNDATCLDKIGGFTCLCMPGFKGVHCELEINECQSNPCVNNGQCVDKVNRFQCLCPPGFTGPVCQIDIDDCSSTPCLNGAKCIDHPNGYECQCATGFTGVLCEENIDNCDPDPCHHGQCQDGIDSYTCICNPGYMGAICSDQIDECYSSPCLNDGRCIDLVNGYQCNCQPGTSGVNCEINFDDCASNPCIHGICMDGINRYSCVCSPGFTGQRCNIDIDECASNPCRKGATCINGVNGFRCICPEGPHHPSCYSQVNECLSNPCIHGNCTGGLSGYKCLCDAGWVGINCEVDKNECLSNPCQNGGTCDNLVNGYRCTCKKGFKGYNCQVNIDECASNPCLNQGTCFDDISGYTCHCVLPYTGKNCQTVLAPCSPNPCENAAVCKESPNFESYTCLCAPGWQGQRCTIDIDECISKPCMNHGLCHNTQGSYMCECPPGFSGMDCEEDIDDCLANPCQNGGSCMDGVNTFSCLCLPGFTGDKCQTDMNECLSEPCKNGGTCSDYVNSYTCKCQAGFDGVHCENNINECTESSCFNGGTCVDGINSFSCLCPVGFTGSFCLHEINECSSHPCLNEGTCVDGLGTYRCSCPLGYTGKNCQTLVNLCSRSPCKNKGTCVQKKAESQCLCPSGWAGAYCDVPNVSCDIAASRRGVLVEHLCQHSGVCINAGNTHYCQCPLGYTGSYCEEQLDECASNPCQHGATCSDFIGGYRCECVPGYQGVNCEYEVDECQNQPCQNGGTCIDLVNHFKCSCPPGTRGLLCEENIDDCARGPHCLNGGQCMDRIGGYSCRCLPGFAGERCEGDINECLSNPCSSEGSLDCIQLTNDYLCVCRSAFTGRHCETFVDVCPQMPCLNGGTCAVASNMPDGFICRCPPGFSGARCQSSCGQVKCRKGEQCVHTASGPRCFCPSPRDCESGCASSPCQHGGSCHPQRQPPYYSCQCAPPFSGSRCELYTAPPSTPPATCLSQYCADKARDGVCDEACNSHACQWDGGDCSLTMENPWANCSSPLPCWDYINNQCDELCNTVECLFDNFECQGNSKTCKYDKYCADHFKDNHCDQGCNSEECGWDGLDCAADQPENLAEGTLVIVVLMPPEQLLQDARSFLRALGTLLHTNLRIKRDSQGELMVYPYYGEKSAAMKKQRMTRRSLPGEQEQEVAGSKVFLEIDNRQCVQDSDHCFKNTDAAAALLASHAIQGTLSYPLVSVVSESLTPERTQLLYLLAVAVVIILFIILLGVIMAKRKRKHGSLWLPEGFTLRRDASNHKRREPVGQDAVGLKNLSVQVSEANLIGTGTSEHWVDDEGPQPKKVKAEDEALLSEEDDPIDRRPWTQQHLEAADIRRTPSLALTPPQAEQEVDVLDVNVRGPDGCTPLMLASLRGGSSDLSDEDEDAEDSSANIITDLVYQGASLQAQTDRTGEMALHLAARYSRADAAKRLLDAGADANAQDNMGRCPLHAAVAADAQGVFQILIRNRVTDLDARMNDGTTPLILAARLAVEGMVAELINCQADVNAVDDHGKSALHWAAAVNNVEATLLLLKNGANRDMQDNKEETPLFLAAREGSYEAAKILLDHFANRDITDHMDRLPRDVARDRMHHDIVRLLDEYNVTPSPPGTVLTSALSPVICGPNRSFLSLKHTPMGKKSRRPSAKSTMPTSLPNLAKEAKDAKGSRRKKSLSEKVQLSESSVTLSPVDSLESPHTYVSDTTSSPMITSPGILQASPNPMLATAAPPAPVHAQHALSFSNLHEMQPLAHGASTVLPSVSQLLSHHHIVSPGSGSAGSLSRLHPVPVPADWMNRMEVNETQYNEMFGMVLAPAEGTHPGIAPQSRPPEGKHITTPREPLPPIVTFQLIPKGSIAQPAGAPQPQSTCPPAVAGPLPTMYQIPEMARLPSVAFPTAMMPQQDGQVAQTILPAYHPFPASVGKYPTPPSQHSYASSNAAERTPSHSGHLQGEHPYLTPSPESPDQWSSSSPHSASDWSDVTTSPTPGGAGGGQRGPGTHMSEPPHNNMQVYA

[6] = target: Pro-neuregulin-1, membrane-bound isoform (Homo sapiens) (UniProt Q02297); test: NRG1 binders on small-molecule microarrays, primary screen, psychiatric disease protein project, biochemical, small-molecule microarray, fluorescence 635/667 (AID 1075); settings: NRG1 binding, 635 nm fluorescence, higher = more signal;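 also: score combines 667 nm spot fluorescence with signal to noise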
Sequence of Pro-neuregulin-1, membrane-bound isoform (Homo sapiens) (Q02297 whole entry, looked up, the tested form may be a part, canonical isoform): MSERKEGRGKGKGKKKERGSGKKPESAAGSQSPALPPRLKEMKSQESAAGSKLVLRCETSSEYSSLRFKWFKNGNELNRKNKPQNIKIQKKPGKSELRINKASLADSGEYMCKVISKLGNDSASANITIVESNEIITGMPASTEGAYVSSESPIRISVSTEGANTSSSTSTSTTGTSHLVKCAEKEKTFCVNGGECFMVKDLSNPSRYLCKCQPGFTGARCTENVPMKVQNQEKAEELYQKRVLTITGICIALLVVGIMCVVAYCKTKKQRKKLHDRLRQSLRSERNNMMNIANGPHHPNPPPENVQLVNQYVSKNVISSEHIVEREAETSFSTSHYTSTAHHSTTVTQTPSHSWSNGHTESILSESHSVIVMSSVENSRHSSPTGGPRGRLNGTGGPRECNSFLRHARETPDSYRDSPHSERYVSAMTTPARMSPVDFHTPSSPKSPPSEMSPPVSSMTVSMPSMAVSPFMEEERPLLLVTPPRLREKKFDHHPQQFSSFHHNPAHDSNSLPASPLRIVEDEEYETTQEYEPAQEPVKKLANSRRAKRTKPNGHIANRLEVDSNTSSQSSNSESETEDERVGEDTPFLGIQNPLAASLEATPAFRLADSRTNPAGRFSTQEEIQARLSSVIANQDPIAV

[7] = system: Neuregulin-1 EGF-like domain; test: binders of neuregulin-1 EGF-like domain, primary screen, biochemical, small-molecule microarray, 635 nm fluorescence (AID 1081); settings: small-molecule microarray binding, higher = more signal;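 also: binding of the protein to compounds printed on small-molecule microarray slides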
[8] = FRG1 promoter luciferase signal modulators, primary screen, FRG1 inhibition for FSHD, cell-based, C2C12 myotubes, firefly/Renilla luciferase, luminescence (AID 1084); settings: higher = more signal, called active from +8 up or from −8 down
[9] = binders of probe aFST on microarray, primary screen, stem cell growth factor project, biochemical, small-molecule microarray, fluorescence 635/667 (AID 1086); settings: higher = more signal;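 also: score merges 667 nm fluorescence with signal-to-noise of each printed compound spot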
[10] = binders of probe aHhip on microarray, primary screen, stem cell growth factor project, biochemical, small-molecule microarray, fluorescence 635/667 (AID 1087); settings: higher = more signal;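 also: score merges spot fluorescence at 667nm with spot signal to noise ratio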
[11] = system: PRMT1 (protein arginine N-methyltransferase 1); test: PRMT1 binders on small-molecule microarrays, primary screen, biochemical, small-molecule microarray, 635 nm fluorescence (AID 1088); settings: small-molecule microarray binding, higher = more signal;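 also: binding of Prmt1 protein to compounds spotted on small-molecule microarray slides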
[12] = yeast growth modulation, basal conditions, primary screen, YJM789 clinical isolate, OD600, 24 h (AID 1089);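 also: growth of clinical yeast isolate S. cerevisiae YJM 789 seeded 1000 cells per well; test concentration not given here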; settings: S. cerevisiae YJM789 growth, higher = more signal, called active from +8 up or from −8 down
[13] = fission yeast growth modulation, primary screen, strain 972, OD600, 24 h, no modulator (AID 1090);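 also: basal condition with compound alone and no growth modifier present; test concentration not given here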; settings: S. pombe 972 growth, higher = more signal, called active from +8 up or from −8 down
[14] = S. cerevisiae growth modulation with rapamycin, primary screen, strain BY4716, OD600, 96 h (AID 1091); settings: higher = more signal, called active from +8 up or from −8 down; also: test concentration not given here
[15] = target: Torsin-1A-interacting protein 2 (Homo sapiens) (UniProt Q8NFQ8); test: LULL1 binders on small-molecule microarray, primary screen, cell lysate, human LULL1 lysate, 635/667 nm fluorescence (AID 1092); settings: hLULL1 lysate binding, 635 nm fluorescence, higher = more signal;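 also: probe is lysate of COS7 cells overexpressing human LULL1; score merges per-feature 667 nm fluorescence with signal-to-noise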
Sequence of Torsin-1A-interacting protein 2 (Homo sapiens) (Q8NFQ8 whole entry, looked up): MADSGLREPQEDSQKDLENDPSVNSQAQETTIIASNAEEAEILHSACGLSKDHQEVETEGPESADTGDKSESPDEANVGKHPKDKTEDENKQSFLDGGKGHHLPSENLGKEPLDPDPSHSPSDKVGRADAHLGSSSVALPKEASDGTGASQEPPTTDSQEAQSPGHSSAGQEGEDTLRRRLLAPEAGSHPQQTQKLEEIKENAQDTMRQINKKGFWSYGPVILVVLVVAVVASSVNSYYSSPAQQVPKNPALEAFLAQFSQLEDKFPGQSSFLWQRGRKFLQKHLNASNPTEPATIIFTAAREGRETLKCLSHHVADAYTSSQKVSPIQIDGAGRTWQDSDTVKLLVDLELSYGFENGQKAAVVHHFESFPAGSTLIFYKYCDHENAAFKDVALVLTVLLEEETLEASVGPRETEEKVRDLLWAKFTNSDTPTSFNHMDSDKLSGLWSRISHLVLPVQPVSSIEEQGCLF

[16] = E. coli growth modulation, two-sided OD650, primary screen, E. coli filamentation project, strain DRC41, 24 h (AID 1093); settings: OD650, 24 h, higher = more signal, called active from +8 up or from −8 down;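 also: MC1000 strain lacking acrAB efflux and sulA so SOS filamentation is blocked; test concentration not given here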
[17] = small-molecule microarray binders of probe aLefty2, primary screen, biochemical, biotinylated probe, 635/667 nm fluorescence (AID 1094); settings: higher = more signal;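 also: score merges spot fluorescence near 667 nm with spot signal-to-noise ratio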
[18] = system: Noggin (protein binding on small-molecule microarray); test: Noggin binders on small-molecule microarray, primary screen, biochemical, 635/667 nm fluorescence (AID 1095); settings: 635 nm fluorescence, higher = more signal;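 also: score merges 667 nm feature fluorescence with signal to noise over triplicate slides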
[19] = target: Neurogenic locus notch homolog protein 3 (Homo sapiens) (UniProt Q9UM47); test: NOTCH3 binders on small-molecule microarray, primary screen, biochemical, 635/667 nm fluorescence (AID 1096); settings: NOTCH3 binding, 635 nm fluorescence, higher = more signal
[20] = small-molecule microarray binders of probe aEGFR, primary screen, biochemical, biotinylated probe, 635/667 nm fluorescence (AID 1097); settings: higher = more signal;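 also: probe is a biotinylated anti-EGFR antibody binding compounds printed on slides; score combines fluorescence near 667 nm and signal to noise of each spot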

| Compound | composite z-score [1] | composite z-score [2] | composite z-score [3] | composite z-score [4] | composite z-score [5] | composite z-score [6] | composite z-score [7] | z-score [8] | composite z-score [9] | composite z-score [10] | composite z-score [11] | z-score [12] | z-score [13] | z-score [14] | composite z-score [15] | z-score [16] | composite z-score [17] | composite z-score [18] | composite z-score [19] | composite z-score [20] |
| --- | --- | --- | --- | --- | --- | --- | --- | --- | --- | --- | --- | --- | --- | --- | --- | --- | --- | --- | --- | --- |
| C[N+](C)(C)CCCC[C@@H]1NC(=O)[C@@H]2C[C@H](C(=O)NCCCCCN)[C@H](c3cccc(OCCO)c3)N2C1=O | 0.6 | 1.6 | -0.0253 | 0.506 | 1.14 | 2.15 | 1.08 | -0.992 (inactive) | 0.877 | 0.161 | 1.28 | -0.465 (inactive) | -2.09 (inactive) | 0.371 (inactive) | 2.15 | -0.291 (inactive) | 0.231 | -0.0236 | 0.182 | -0.0037 |
| C=CCC(OC(C)=O)[C@@H]1[C@@H](N(Cc2ccc(-c3cccc(C(F)(F)F)c3)o2)C(=O)c2ccc(-c3ccccc3)cc2)c2cc(OCCCO)ccc2N1C(=O)c1ccc(-c2ccccc2)cc1 (stereo not given in full) | 0.0961 | -0.233 | -0.0242 | 0.232 | 0.242 | 0.0249 | -0.825 | -0.245 (inactive) | 0.13 | -0.0994 | -0.432 | 0.308 (inactive) | -0.0943 (inactive) | 0.8 (inactive) | 1.03 | -0.801 (inactive) | 0.0869 | -0.29 | -0.147 | -0.15 |
| O=C1O[C@@H](c2ccccc2)[C@@H](c2ccccc2)N2[C@@H](c3ccccc3OCCO)[C@]3(C(=O)Nc4ccc(C#CC5=CCCCC5)cc43)[C@@H](C(=O)Nc3nc4ccccc4s3)[C@H]12 | -0.177 | 0.106 | -0.0267 | 1.09 | 1.11 | 0.792 | 0.94 | 0.197 (inactive) | 0.438 | -0.0346 | 1.56 | 1.37 (inactive) | 1.8 (inactive) | 2.58 (inactive) | 2.4 | 0.901 (inactive) | 0.123 | 0.82 | 0.993 | 0.0224 |
| COC(=O)c1c(CC[C@@H](CO)NC(=O)N[C@H](Cn2cc(Cc3ccccc3)nn2)C(C)C)oc(C(C)=O)c1C(=O)OC | -0.234 | 0.128 | -0.119 | 1.09 | 0.0441 | 0.0567 | 1.06 | 0.82 (inactive) | 0.059 | -0.236 | 1.08 | -0.178 (inactive) | -0.787 (inactive) | 0.158 (inactive) | 1.08 | 0.918 (inactive) | -0.166 | 0.493 | 0.39 | -0.145 |
| CCN(CC)c1ccc(N2CC=CC34O[C@@H]5/C=C\CCCOC(=O)C5[C@H]3C(=O)N(CCO)[C@@H]4C2=O)cc1 (stereo not given in full) | 0.244 | -0.542 | -0.0785 | -0.715 | -1.24 | 1.84 | 0.632 | 0.599 (inactive) | -0.584 | -0.0061 | 0.0226 | 0.0765 (inactive) | -1.11 (inactive) | 0.0541 (inactive) | 1.3 | 0.557 (inactive) | -0.253 | -0.715 | -0.162 | -0.286 |
| COc1ccc(CCNC(=O)[C@@]2(C)c3ccccc3C(=O)N(Cc3cc(F)cc(C(F)(F)F)c3)[C@H]2c2ccc(CO)cc2)cc1 | 0.498 | -0.518 | 0.0046 | -0.23 | 0.146 | 0.499 | 0.969 | -3.42 (inactive) | -0.247 | 0.156 | 0.117 | -0.143 (inactive) | -0.995 (inactive) | 0.882 (inactive) | 2.3 | 0.449 (inactive) | -0.0112 | -0.969 | -0.42 | -0.0549 |
| COC(=O)C(CC#Cc1ccc2c(c1)[C@]1(C(=O)N2)[C@H](c2ccc(O)cc2)N2[C@H](c3ccccc3)[C@H](c3ccccc3)OC(=O)[C@H]2[C@@H]1C(=O)Nc1nc2ccccc2s1)C(=O)OC | -0.386 | 0.372 | 0.0402 | 1.08 | 1.23 | 1.44 | 1.24 | -0.532 (inactive) | 0.313 | -0.0672 | 1.54 | -1.28 (inactive) | -0.496 (inactive) | -1.33 (inactive) | 3.22 | 0.91 (inactive) | 0.0669 | 0.508 | 1.13 | 0.0414 |
| COc1ccc(C(=O)Nc2ccc(CN3C(=O)[C@@]4(O[C@@H](CCO)[C@H]([Si](C)(C)c5ccc(OC)cc5)[C@H]4C)c4ccccc43)cc2)cc1 | -0.0338 | 0.623 | -0.113 | 0.187 | 0.912 | 1.22 | 1.1 | -3.12 (inactive) | 0.25 | -0.0645 | 1.54 | -0.81 (inactive) | -7.92 (inactive) | 0.495 (inactive) | 1.4 | 0.0243 (inactive) | 0.0217 | 1.49 | 1.08 | -0.0774 |
| C=CC[C@]1(C(=O)N2CCCCC2)N=C(c2ccc(OCCCO)cc2)O[C@H]1c1ccccc1 | 1.08 | 0.785 | 0.0472 | 0.452 | 0.668 | 1.77 | 1.17 | -1.11 (inactive) | 1.63 | 1.27 | 1.58 | -1.97 (inactive) | -5.54 (inactive) | -2.04 (inactive) | 3.21 | 1.14 (inactive) | 0.495 | 1.06 | 0.369 | 0.35 |
| COc1ccc([Si](C)(C)[C@H]2[C@H](CC(=O)N3CCC[C@H]3CO)O[C@@]3(C(=O)N(Cc4cccc(N5C(=O)c6cccc7cccc5c67)c4)c4ccccc43)[C@@H]2C)cc1 | -0.354 | -0.0115 | 0.0686 | 0.483 | 0.818 | 1.77 | 0.981 | -4.24 (inactive) | 0.305 | 0.166 | 1.56 | -0.0977 (inactive) | 0.696 (inactive) | -0.15 (inactive) | 2.08 | -0.0831 (inactive) | 0.031 | 1.57 | 1.05 | -0.0549 |
| CN1C(=O)C2C=CC(C(O)Cc3ccccc3)N(Nc3ccccc3)C2C1=O (stereo not given) | 0.0217 | -0.576 | -0.116 | 0.294 | 1.21 | 1.38 | 1.13 | 0.84 (inactive) | 0.0791 | -0.236 | 0.0459 | 0.398 (inactive) | 0.0113 (inactive) | -0.0322 (inactive) | 3.43 | -1.05 (inactive) | 0.126 | 0.129 | 0.297 | -0.071 |
| CCOC(=O)C[C@H]1[C@H](OC(=O)c2ccc(C(=O)c3ccccc3)cc2)[C@@H](NC(=O)c2ccc(-c3ccccc3)cc2)c2cc(OCCCO)ccc2N1C(=O)c1ccccc1 | -0.57 | -0.264 | -0.212 | 0.577 | 0.639 | 0.771 | 0.744 | 0.805 (inactive) | 0.319 | -0.164 | 1.36 | -0.575 (inactive) | -0.34 (inactive) | -0.169 (inactive) | 1.45 | -0.83 (inactive) | -0.221 | 0.421 | 1.03 | 0.0911 |
